Results taken from article PMC4336329 (PLoS ONE, 2015).
In all, about 310,000 compounds went through this assay and about 14,000 (4.5%) showed an effect of 50% or more. The effect is printed as a negative number. Only a selection was taken, and strong results are over-represented in it overall.

Biological target: human ether-à-go-go-related gene (hERG) potassium channel (human, UniProt Q12809)
Test: primary screen, population patch clamp on CHO cells stably expressing hERG; higher = less effect of the substance
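Note: peak tail current of the secondary pulse compared with the same well before compound.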

Chain of human ether-à-go-go-related gene (hERG) potassium channel (Q12809 whole entry, looked up): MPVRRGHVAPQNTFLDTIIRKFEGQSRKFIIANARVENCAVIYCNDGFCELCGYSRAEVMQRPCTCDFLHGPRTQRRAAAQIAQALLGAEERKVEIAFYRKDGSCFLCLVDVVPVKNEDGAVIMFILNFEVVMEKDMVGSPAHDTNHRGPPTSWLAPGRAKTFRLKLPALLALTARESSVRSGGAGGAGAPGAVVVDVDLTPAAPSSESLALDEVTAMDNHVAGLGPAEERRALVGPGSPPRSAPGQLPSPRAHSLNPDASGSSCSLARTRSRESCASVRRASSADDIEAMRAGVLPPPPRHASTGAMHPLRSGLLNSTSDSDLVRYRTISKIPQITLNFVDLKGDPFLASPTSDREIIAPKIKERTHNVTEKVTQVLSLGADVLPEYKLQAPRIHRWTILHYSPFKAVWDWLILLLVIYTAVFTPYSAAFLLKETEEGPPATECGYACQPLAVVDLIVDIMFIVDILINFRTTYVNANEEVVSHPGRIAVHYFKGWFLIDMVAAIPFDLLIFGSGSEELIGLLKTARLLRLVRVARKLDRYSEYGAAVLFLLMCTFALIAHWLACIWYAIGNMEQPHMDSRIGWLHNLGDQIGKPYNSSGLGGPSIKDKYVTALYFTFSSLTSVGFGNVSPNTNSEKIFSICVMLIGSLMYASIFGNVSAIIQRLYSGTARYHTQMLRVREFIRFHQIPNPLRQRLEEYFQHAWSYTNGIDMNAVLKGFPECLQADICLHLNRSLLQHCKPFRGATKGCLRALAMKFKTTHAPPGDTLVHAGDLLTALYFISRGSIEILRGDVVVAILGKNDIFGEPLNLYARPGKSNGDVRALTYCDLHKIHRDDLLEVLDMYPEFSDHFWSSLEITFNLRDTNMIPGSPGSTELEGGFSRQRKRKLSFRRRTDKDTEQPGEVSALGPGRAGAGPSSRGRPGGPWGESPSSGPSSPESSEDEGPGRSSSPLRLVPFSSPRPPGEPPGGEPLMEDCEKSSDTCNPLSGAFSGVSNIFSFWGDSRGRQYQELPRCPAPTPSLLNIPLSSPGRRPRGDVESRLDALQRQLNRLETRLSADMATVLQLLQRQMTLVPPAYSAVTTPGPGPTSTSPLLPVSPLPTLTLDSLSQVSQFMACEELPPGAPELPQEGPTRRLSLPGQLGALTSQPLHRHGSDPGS

| SMILES | hERG current change (%, negative = inhibition) at 10uM [%] |
| --- | --- |
| Cc1ccc(Cn2c(SCC(C)C)nc3c2c(=O)n(C)c(=O)n3C)cc1 | 4.03 |
| CN1CCN(c2ccccc2NC(=O)c2ccc([N+](=O)[O-])o2)CC1 | -69.6 |
| COc1cccc(NC(=O)Cc2ccc3ccccc3c2)c1 | -7.16 |
| CCOc1ccccc1C(=O)Nc1cc(C(=O)NCC(C)C)ccc1Cl | 12 |
| CCN(CC)CCNC(=S)Nc1ccc2nc(N3CCOCC3)cc(C)c2c1 | 11.7 |
| Cc1ccc2c(c1)cc(CN(Cc1cccnc1)C(=O)c1ccccc1)c1nnnn12 | -78 |
| CCOC(=O)c1c(NC(=O)c2cccs2)sc(C(=O)N(C)C)c1C | -10.9 |
| Cc1cccn2c(=O)c(/C=C(\C#N)S(=O)(=O)c3ccccc3)c(N3CCN(c4ccccc4)CC3)nc12 | 9.12 |
| O=C(Cn1cnc2c(cnn2-c2ccccc2Cl)c1=O)N1CCc2ccccc21 | -0.441 |
| COc1ccc(C(C(=O)NC2CCCC2)N(C(=O)c2snc(C(N)=O)c2N)C2CCCC2)cc1OC (centres unmarked) | 5.77 |
| O=[N+]([O-])c1ccc(N2CCOCC2)cc1N1CCCCC1 | -5.12 |
| CCOC(=O)c1sc(NC(=O)CCN2CCN(CC)CC2)c(C(=O)OCC)c1C | -88.9 |
| COc1ccc(C(=O)NC2CCCCCC2)cc1OC1CCN(C(C)=O)CC1 | -4.48 |
| COc1cc(CN2CCC(C)CC2)ccc1OCc1ccccc1.O=C(O)C(=O)O | -52.9 |
| COCCCNC(=O)Cn1ncc2ccsc2c1=O | 13.6 |
| O=C(OCc1cccnc1)C1=Cc2ccccc2OC1 | -64.9 |

| SMILES | hERG current change (%, negative = inhibition) at 10uM [%] |
| --- | --- |
| CC(C)Cn1c(C(C)C)nc([N+](=O)[O-])c1Sc1ccc(Cl)cn1 | -6.57 |
| O=C(NCCN1CCN(S(=O)(=O)c2ccc([N+](=O)[O-])cc2)CC1)C(=O)Nc1ccccc1 | 13.5 |
| COc1ccc(C(=O)N=c2sc3c(C)ccc(OC)c3n2C)cc1OC | 7.38 |
| O=C1N=C(N2CCN(c3ccccc3)CC2)SC1Cc1ccccc1 (centres unmarked) | -66.4 |
| CC1CCCN(CC(O)COc2ccc3c(c2)OCO3)C1.Cl (centres unmarked) | -15.1 |
| CCOP(=O)(c1ccccc1)c1nc(-c2ccc(F)cc2)oc1N1CCCCC1 (centres unmarked) | -56.6 |
| CC1CCN(C(=O)c2ccc(CS(=O)(=O)Cc3ccccc3)cc2)CC1 | -33.6 |
| Cc1nc2cc(NC(=O)Nc3ccc(N4CCOCC4)cc3)ccc2n1C | 6.34 |
| O=S(=O)(Nc1ccc(Br)cc1)c1cccc2nonc12 | 5.71 |
| CC(=O)Nc1sc2c(c1C(N)=O)CCCC2 | 22.8 |
| CCOC(=O)Cn1c(C)nc2c(C(=O)OCC)sc(C)c2c1=O | -5 |
| Cc1ccc(C2=NN(C(=O)CCC(=O)O)C(c3ccc4c(c3)OCO4)C2)cc1 (centres unmarked) | -2.17 |
| CC(=O)N1N=C2/C(=C/c3ccccc3)CCCC2C1c1ccccc1 (centres unmarked) | -10.5 |
| O=C(Nc1ccccc1N1CCCC1)c1ccc([N+](=O)[O-])o1 | 5.51 |
| N#CC1(NC(=O)COC(=O)c2cc([N+](=O)[O-])ccc2N2CCOCC2)CCCCC1 | -55.3 |
| CCC1(c2ccccc2)NC(=O)N(CC(=O)Nc2cc(Cl)ccc2N2CCOCC2)C1=O (centres unmarked) | -11.2 |
